Many of the other results were omitted from the sample, so hits are more common in it than they were.
Pf Dd2 growth: Plasmodium falciparum Dd2 growth inhibition; P. falciparum Dd2 growth, SYBR Green, 72 h; AID 1347417; Potency, µM (doses to about 28.9 µM), most hits filed as inhibitors; 120,000 tested, 4.3% active; active = well fitted inhibition curve with a large enough effect; note: nearly all actives have a fitted effect of over 65% in size
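Readout: SYBR Green fluorescence, 485 nm excitation, 535 nm emission, after ~16 h lysis at 37C. Before that, Dd2-infected red cells (2.5% hematocrit) grew 72 h with compound, 29 uM top final concentration.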
Each line names hits and unclear results; the compound was inactive in the other large screens.

Cc1cccc2c1N(Cc1ccccc1OCCC(C)C)C(=O)C2=O	Pf Dd2 growth 10µM
Cc1nc2scc(CC(=O)N3CCCCC3)n2c(=O)c1-c1cc(C)n(-c2ccc(F)cc2)n1	none
CN(C)c1ccc(C(CNS(=O)(=O)c2ccc(Cl)cc2)N2CCOCC2)cc1 (stereo not drawn)	none
O=C(Nc1ccccc1)N1CCCN(c2nc3ncccc3o2)CC1	none
O=C(NCCn1ccn2nc(-c3ccc(F)cc3)cc2c1=O)c1c(F)cccc1F	none
COc1ccc(N2CC3CCC(C2)N3Cc2cccc(-c3cccs3)c2)cc1	none
O=C(C1CC1)N1CCN(Cc2ccccc2)CC(O)C1 (stereo not drawn)	none
Cc1ccc(C2Cn3nnc(C(=O)N4CCC(C(=O)NC5CCC(C)CC5)CC4)c3CO2)cc1 (stereo not drawn)	none
CCOc1ccccc1C(=O)Nc1cccc(-c2nnc3n2CCCC3)c1	Pf Dd2 growth 5µM
CN(C)c1nc2c(c(=O)[nH]1)CCN(Cc1ccccc1F)CC2	none
CN1CCN(C(=O)CN2CC3CC(C2)[C@H]2CCCC(=O)N2C3)CC1 (stereo partly drawn)	none
CC(=O)N1c2ccc(S(=O)(=O)NCC3CCC(C(=O)Nc4ccc(F)cc4)CC3)cc2CC1C (stereo not drawn)	none
COc1cccc(CNC[C@H]2O[C@H](Cc3cc(CN4CCOCC4)on3)CC[C@@H]2O)c1	none
Cc1ccc(C)c(N2CCN(CCCNC(=O)Cn3c(-c4cccs4)cc4ccccc43)CC2)c1	Pf Dd2 growth 7.9µM
CC1(C(=O)Nc2ccc(F)c(F)c2)CCCCC(=O)N1 (stereo not drawn)	none
COc1ccc(-c2nn(-c3ccccc3)cc2CN2CCC(C#N)CC2)c(F)c1	Pf Dd2 growth 11µM
CCOc1ccccc1N1CCN(C(=O)CCn2ccn3nc4c(c3c2=O)CCCC4)CC1	none
O=c1cc(N2CCOCC2)oc2c(-c3ccc(F)c(Cl)c3)nccc12	none
C=CCN1CC2(CCC1=O)CCN(C(=O)[C@H](OC)c1ccccc1)CC2	none
CSc1ccc(/C=C/c2nc3ccccc3n2S(=O)(=O)c2ccc(F)c(C)c2)cc1	none
CN1CC[C@H]2CN(C(=O)COCc3nc4ccc(F)cc4[nH]3)C[C@H]21	none
CC(=O)c1ccc(NC(=O)c2ccc3c(c2)N(Cc2cccc(Cl)c2)C(=O)c2ccccc2S3=O)cc1 (stereo not drawn)	Pf Dd2 growth 11.2µM
COc1ccc(C(=O)N[C@@H]2CCC[C@@H]2C(=O)N2CCN(c3cc(C)ccc3C)CC2)cn1	Pf Dd2 growth 10µM
COc1ccccc1CN1CCc2ncc(C(=O)NCCC(C)C)n2CC1	none
Cc1ccc(-c2nnc(Nc3ccc(Cl)c(Cl)c3)c3ccccc23)cc1S(=O)(=O)N(C)C	Pf Dd2 growth 10µM
CCc1nc(-c2c3n(c(=O)n(Cc4ccc(OC)cc4)c2=O)CCCCC3)no1	none
CS(=O)(=O)N1CCCN(C(=O)c2ccoc2)CCNC(=O)CC1c1ccccc1 (stereo not drawn)	none
Cc1nocc1C(=O)N1C[C@@H](COc2ccccc2)[C@H](C(N)=O)C1	none
CN(Cc1ccccc1)Cc1cn(C[C@H]2O[C@@H](CC(=O)NCc3ccc(F)cc3)[C@H](O)[C@@H]2O)nn1	none
CCN(CC)S(=O)(=O)c1ccc2oc(C(=O)Nc3ccc(Br)cc3F)c(C)c2c1	none
O=C(c1ccco1)n1nc(-c2ccc(Cl)cc2)nc1NCc1ccc(F)cc1	none
CCC(Oc1ccccc1)C(=O)Nc1cccc(OCc2cc(=O)n3cccc(C)c3n2)c1 (stereo not drawn)	none
COc1cccc(-c2cc(C3CCN(C(=O)Nc4cccc(SC)c4)CC3)[nH]n2)c1	none
CC(C)(O)C#Cc1ccc(CN2CC[C@@H](c3ccc(F)cc3)[C@H](O)C2)s1	none
Cc1nc2n(c1C(=O)Nc1cc(-c3ccc(F)cc3)[nH]n1)CCC(Nc1ccc(F)cc1)C2 (stereo not drawn)	Pf Dd2 growth 8.9µM
COc1ccc([C@H]2C[C@@H](O)[C@@H](O)[C@@H]2NC(=O)Nc2ccc(C(F)(F)F)cc2)cc1	Pf Dd2 growth 3.16µM
CC(C)c1noc(-c2cn(C3CCCN(C(=O)c4ccc(F)cc4Cl)C3)nn2)n1 (stereo not drawn)	none
O=C(CCc1ccccc1)N1CCC(c2n[nH]c(=O)n2Cc2ccc(F)cc2)CC1	none
COc1ccc(CN2C[C@H]3CN(Cc4ccc5c(c4)OCCO5)CCN3C2=O)cc1	Pf Dd2 growth 11.2µM
CCOC(=O)C1(Cc2ccc(F)cc2)CCCN(C(=O)c2ccc(C)s2)C1 (stereo not drawn)	none
O=C1Nc2ccccc2CC12CCN(Cc1cccnc1)CC2	none
CCCn1c(COc2cccc(C)c2)nc2ccccc21	none
Cc1ccc2oc(=O)n(CCC(=O)N3CCc4c(nc(C)[nH]c4=O)C3)c2c1	none
Cn1cc(C(=O)N2CCC3(CC2)CN(Cc2ccccc2)CC3CO)cn1 (stereo not drawn)	none
O=C(c1cccc(F)c1)N1CCC2(CC1)N(CC1CC1)C(=O)CS2=O (stereo not drawn)	none
COc1cc(C(=O)NCCSc2c(C)[nH]c3ccccc23)cc(OC)c1OC	none
CC1=C[C@@H](CNC(=O)CCC(=O)O)[C@H](C(C)C)C[C@H]1Cc1nc2ccc(C)cc2[nH]1	none
Cc1cc(=O)n(CC(=O)Nc2ccc3c(c2)OCO3)c(-c2ccc(F)cc2)n1	none
Cc1ccc(CSC2=Nc3ccccc3C3=NC(CCC(=O)NCc4cccs4)C(=O)N23)cc1 (stereo not drawn)	none
O=C([C@@H]1C[C@H](Oc2ccccc2)CN1C(=O)CN1CCOCC1)N1CCOCC1	none
COc1ccc(C(=O)N2CC[C@@H]3CN(S(C)(=O)=O)[C@@H]3C2)cn1	none
CC(=O)N1CCC(Cc2ccc(C(=O)N(C)C)cc2)CC1	none
CC1=C[C@@H](CNC(=O)c2cncnc2)[C@H](C(C)C)C[C@H]1Cc1nnc(-c2ccccc2F)o1	none
CCOC(=O)c1cc(-c2ccccc2)n(CCC(=O)Nc2cc(OCC)ccc2OCC)c1C	none
Cc1ccc(CNC(=O)Cn2cccc2-c2nc(-c3ccccc3)no2)cc1	none
CCNC(=O)N[C@H]1[C@H](O)[C@H](O)C[C@@H]1c1ccncc1	none
COc1ccc(-n2cc(-c3ccc4c(c3)OCO4)n(CC(=O)Nc3cccc(C)c3)c2=O)cc1	Pf Dd2 growth 12.6µM
CCCNC(=O)C1CCN(c2ncnc3c2nc2n3CCCCC2)CC1	none
CCOC(=O)c1ccc(NC(=O)c2c(NCc3cccs3)sc3c2CCCCC3)cc1	Pf Dd2 growth 10µM
CC(C)(C)OC(=O)N1CC(NCc2ccc(-c3ccc(OC(F)(F)F)cc3)cc2)C1	Pf Dd2 growth 10µM
O=C(NCc1ccccc1F)C1CCN(C(=O)c2ncn3c2COC(c2ccccc2)C3)CC1 (stereo not drawn)	none
COc1ccc(S(=O)(=O)N2CC[C@H]3NC(=O)N(c4ccc(C(C)C)cc4)C(=O)[C@H]32)cc1	none
COc1ccc(C(=O)N[C@@H](Cc2ccccc2)C(=O)N2CCCOCCNC(=O)CC2)cc1	none
COc1ccc(C(CC(=O)NCCc2ccc(OC)c(OC)c2)c2c[nH]c3ccccc23)c(OC)c1 (stereo not drawn)	Pf Dd2 growth 11.2µM

Screening results: PubChem, National Center for Advancing Translational Sciences (NCATS)
